Measured values: PubChem BioAssay (EPA / NIEHS)
The source made the active and inactive calls. The calls were made as follows: active = hit-call score of the fitted dose curve at least 0.9, where 1 is the maximum; inactive = score below 0.9.

Read-out: Collagen III, COL3A1 (gene 1281)
Test: BSK_MyoF_CollagenIII: BioMAP Diversity Plus: MyoF Assay for Collagen III Biomarker Activity (AID 2284239)
Conditions: primary human lung fibroblasts
Procedure: BSK_MyoF is a cell-based, multiplexed-readout assay that uses lung fibroblasts, […], with measurements taken at 24 hours after chemical dosing in a microplate: 96-well plate.BSK_MyoF_CollagenIII is an assay component measured in the BSK_MyoF assay. It measures Collagen III antibody related to regulation of gene expression using ELISA technology.Data from the assay component BSK_MyoF_CollagenIII was analyzed at the endpoint, BSK_MyoF_CollagenIII, in the positive analysis fitting direction relative to DMSO as the negative control and baseline of activity. Using a type of binding reporter, gain or loss-of-signal activity can be used to understand protein changes. To generalize the intended target to other relatable targets, this assay endpoint is annotated to the 'cell adhesion molecules' intended target family, where the subfamily is 'collagen'.
The levels of cell surface (or secreted, indicated by the prefix "s") biomarker endpoints were measured by ELISA. Overt cytotoxicity to cells in confluent adherent cultures (all systems other than the BT system) was assessed by measuring total protein levels using sulforhodamine B (SRB) staining in parallel cultures at the time of biomarker measurements, indicated as SRB endpoints. For proliferation assays for adherent cell types, individual cell types are cultured at sub-confluence and relative cell numbers quantified by SRB staining at time points optimized for each system (48 h: 3C and CASM3C systems; 72 h: BT and HDF3CGF systems; 96 h: SAg system). SRB was performed by staining cells with 0.1% SRB after fixation with 10% TCA and reading wells at 560 nm.Viability and proliferation of PBMC (T cells) was quantified by Alamar Blue reduction for the SAg and BT systems. For PBMC viability (referred to as PBMC Cytotoxicity within the assay endpoint names), cells were plated (75,000/well in a 96-well plate) and then chemical samples added for 1 h before addition of activators, SEB and TSST-1 (20 ng/mL final concentration each). Cells were incubated for 90 h. Then, Alamar Blue (20 uL/well) (Invitrogen, Cat DAL1100) was added for 6 h, and the plates were read with a fluorescence microplate reader at 546/580 nm (excitation/emission). For PBMC proliferation, cells were plated and activated as above but incubated for only 16 h prior to addition of Alamar Blue. Plates were read after 6 h.

Compound	outcome	AC50
Cc1cccc(O)c1C	inactive	
NCC(F)(F)C(F)(F)C(F)(F)C(F)(F)F	inactive	
FC(F)(F)C(F)(F)C(F)(F)C(F)(F)C(F)(F)C(F)(F)I		30 µM (active)
OCc1c[nH]c2ccccc12	inactive	
OCCC(F)(F)C(F)(F)C(F)(F)C(F)(F)F	inactive	
FC(F)(F)COC(OCC(F)(F)F)OCC(F)(F)F	inactive	
OC(O)(C(F)C(O)(O)C(F)(F)F)C(F)(F)F	inactive	
C[Si](C)(C)C(F)(F)C(F)(F)C(F)(F)F	inactive	
FC(F)C(F)(F)COCC1CO1 (stereo not drawn)	inactive	
O=S(=O)(O)CCC(F)(F)C(F)(F)C(F)(F)C(F)(F)C(F)(F)C(F)(F)F	inactive	
O=C(Cl)C(F)(F)C(F)(F)C(F)(F)C(=O)Cl	inactive	
FC(F)=C(F)C(F)(F)C(F)(F)C(F)(F)C(F)(F)C(F)(F)C(F)(F)F	inactive	
S=P(N1CC1)(N1CC1)N1CC1	inactive	
